Compound activity from PubChem.
Hits are enriched below; roughly 7.3% of the tested compounds scored in any of these assays.
HCV inh: HCV inhibition; hit rate 3.4% among 340,000; Huh7.5.1 HCVcc-Cre infection, luciferase reporter, 44 h; Potency, µM (doses to about 41.8 µM), for inactives: top-dose activity change, negative = inhibition, most hits filed as inhibitors; AID 651820; note: potency is the fitted concentration of half-maximal effect
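1,000 cells/well; 4 h culture; + compound; + HCVcc-Cre (~0.5 moi); 44 h; luciferase substrate, RT 15 min; read 15 sec.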
AmpC inh no detg: blocks E. coli AmpC beta-lactamase in detergent-free assay. P00811. AmpC nitrocefin hydrolysis, absorbance 480 nm, 0.0001% Triton. Potency, µM (top dose mostly 57.1 µM), without a hit: at the highest dose activity change, negative = inhibition, hits mostly inhibitors. hit rate 0.52% among 330,000;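 note: potency is the fitted concentration of half-maximal effect; plate controls were no compound for no effect and no enzyme for full effect; nearly all actives have a fitted effect of over 20% in size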
Target sequence (P00811 whole entry, looked up): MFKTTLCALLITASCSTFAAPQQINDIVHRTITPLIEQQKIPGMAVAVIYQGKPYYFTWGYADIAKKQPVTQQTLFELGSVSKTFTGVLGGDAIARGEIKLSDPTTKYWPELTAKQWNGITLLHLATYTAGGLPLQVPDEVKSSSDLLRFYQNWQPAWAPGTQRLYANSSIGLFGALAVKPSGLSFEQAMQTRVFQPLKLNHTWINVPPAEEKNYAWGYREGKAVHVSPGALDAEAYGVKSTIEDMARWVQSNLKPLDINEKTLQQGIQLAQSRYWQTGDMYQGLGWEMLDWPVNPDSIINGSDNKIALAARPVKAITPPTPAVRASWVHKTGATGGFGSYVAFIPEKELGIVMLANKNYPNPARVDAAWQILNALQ
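AmpC (5.3 nM in the dispensed reagent) in 20 mM phosphate pH 7.0 with 0.01% (detergent screen) or 0.0001% Triton X-100 was preincubated with compounds for 15 min at room temperature. Nitrocefin was then added from an 800 uM solution, and hydrolysis was followed at 480 nm.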
AmpC detergent: blocks E. coli AmpC beta-lactamase in detergent assay; P00811; AmpC hydrolysis of nitrocefin, absorbance 480 nm, 0.01% Triton; Potency, µM (top dose mostly 114 µM), for the others: at the top dose activity change, negative = inhibition, most hits filed as inhibitors; hit rate 0.041% among 370,000;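 note: potency is the fitted concentration of half-maximal effect; 0% = no-compound wells and -100% = no-enzyme wells; nearly all actives have a fitted effect of over 25% in size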
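20 mM phosphate pH 7.0 + 0.01% (detergent screen) or 0.0001% Triton X-100; 5.3 nM AmpC reagent; cpd preinc 15 min RT; nitrocefin (800 uM stock) to start; A480 q20 s × 4 min; Activity was normalised to no-enzyme and no-compound control wells.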
FMDV inh: blocks foot and mouth disease virus; FMDV antiviral cell-based qHTS; Potency, µM (titrated, usually from 57.9 µM), without a hit: at the top dose activity change, negative = inhibition, actives largely listed as inhibitors; hit rate 1.2% among 410,000; calls by dose curve; tested in HEK293T cells; note: read-out not given here; potency is the fitted concentration of half-maximal effect; nearly all actives have a fitted effect of over 45% in size
HCMV antiviral: inhibitors of human cytomegalovirus; activity change, negative = inhibition, % at 57.5 µM; AID 1259415; hit rate 4.5% among 410,000; HFF cells, HCMV-luciferase reporter, 72 h; stronger effect = lower value; in the data active = activity change below about -60%; inconclusive = no clear call, values can overlap the other calls; inactive = above about -39%
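Two-dose cell screen: HFF monolayers treated with compounds and infected with luciferase-expressing HCMV at 1 PFU/cell, 72 h at 37C, then lysed for luciferase measurement.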
* hit, by the source's call; ? = inconclusive; / = no result shown; [ ] = another dose, or the depositor's remark. Unless noted, calls come from the whole dose curve; as a rule, active = well fitted curve in the direction sought with a large enough effect; inconclusive = small, poorly fitted or top-dose-only effect, or another doubt; inactive = no such curve, though single readings can be large; an effect the other way counts as inactive or inconclusive. Unless noted, % is set by controls: 0 for no effect and ±100 for the full control effect.

SMILES	HCV inh	AmpC inh no detg	AmpC detergent	FMDV inh	HCMV antiviral
OC(c1ccc(F)cc1)c1nc(-c2ccc(F)c(Cl)c2)cs1 (stereo unspecified)	/	/	/	13.0%	?
COc1ccc2nc(N3CCN(C(=O)c4ccco4)CC3)sc2c1	/	/	5.4%	10.7%	14.3
Cc1cc2oc(=O)cc(CN3CCCCC3C)c2cc1C(C)C (stereo unspecified)	12.6µM*	-26.1%	-8.8%	-28.0%	-35.0
COc1cccc(-c2nc(N3CC(C)CC(C)C3)c3ccccc3n2)c1O (stereo unspecified)	14.1µM*	-2.0%	-8.9%	?	62.0
CCOc1ccccc1N1CCN(C(=O)c2ccc(S(=O)(=O)Nc3ccccc3)cc2)CC1	10µM*	41.4%	8.9%	-27.5%	?
CCOC(=O)c1c(-c2ccccc2)oc2ccc(NS(=O)(=O)c3ccc(OC)cc3)cc12	/	/	11.9%	39.7%	-24.6
Cc1noc(C)c1NC(=O)N(C)C[C@H]1Oc2c(NC(=O)C3CCCCC3)cccc2C(=O)N([C@H](C)CO)C[C@@H]1C	3.98µM*	11.4%	/	37.8%	-2.7
C=CCN1[C@@H](C)[C@@H](c2ccccc2)Oc2c(Cl)cccc2S1(=O)=O	/	/	/	/	-27.6
NS(=O)(=O)c1ccc(N2CCN(CCOc3ccc(Cl)cc3)CC2)nc1	?	8.9%	-1.6%	?	-84.2*
COc1ccc(C(=O)CC(=O)c2ccc(C(C)(C)C)cc2)cc1	?	/	/	0.0%	12.6
Cc1cc(=O)[nH]c(SCC(=O)Nc2c(C)n(C)n(-c3ccccc3)c2=O)n1	19.1%	-6.4%	5.7%	-18.6%	-6.8
Cc1ccc(S(=O)(=O)/N=C(\N)Nc2nc(C)c3ccccc3n2)cc1	3.5%	-6.3%	-0.7%	49.3%	-9.5
COC(=O)c1c(NC(=O)CN2CCOCC2)sc2c1CCC(C)C2 (stereo unspecified)	?	0.0%	?	-18.7%	38.2
COc1cnc(SC)nc1Nc1ccc(C#N)cc1	22.4µM*	-19.3%	-10.3%	-15.2%	-34.7
Cc1cc(NCCc2c[nH]c3ccccc23)ccc1Nc1cccnc1	/	/	/	/	-86.7*
CCC(=O)c1c[nH]c(C(=O)NCc2ccccc2OC)c1	-19.6%	-7.2%	-12.0%	0.0%	55.8
COc1cc(N)c(Cl)cc1C(=O)OCC(=O)Nc1cccnc1Cl	0.4%	35.5µM*	?	-7.1%	-24.3
Cc1cc2c(c(-c3nc4ccccc4s3)c1)OC(CNC(=O)c1occc1C)C2 (stereo unspecified)	/	/	/	13.5%	/
COc1cccc(C2c3cc4c(cc3OC(NNC(N)=O)C2C)OCO4)c1O (stereo unspecified)	-4.3%	/	/	-18.2%	-72.7*
Cc1ccc(C(C(=O)NCc2ccccc2)N(Cc2cccs2)C(=O)c2ccc3c(c2)OCCO3)cc1 (stereo unspecified)	?	-17.6%	?	-13.0%	-68.9*
COC(=O)c1ccc(-n2c(C)cc(C(=O)CCl)c2C)cc1	6.31µM*	-20.9%	-0.9%	31.6µM*	-84.5*
C#CCN(C[C@@H]1[C@@H](OC(=O)Nc2cccs2)[C@@H](OC(=O)Nc2cccs2)Cn2c(=O)ccc(=O)n21)S(=O)(=O)c1ccc(C)cc1	/	/	/	?	-103.5*
CCOC(=O)c1ccccc1NC(=O)CN(c1cc(C(F)(F)F)ccc1Cl)S(C)(=O)=O	/	/	14.5%	?	-16.8
CCCc1nnc(NC(=O)c2nc(SCC)ncc2Cl)s1	/	/	-4.1%	-16.8%	-2.9
Cc1ccc(S(=O)(=O)N2CCCCC2)cc1NC(=O)c1ccc2c(=O)n3c(nc2c1)CCCCC3	11.2µM*	54.8%	-2.4%	/	-37.6
CCN(CC)CCNc1nc(-n2nc(C)cc2C)nc2sc3c(c12)CC(C)(C)OC3	11.2µM*	45.4%	-1.3%	1.2%	-64.2*
O=C(Nc1ccc(O)cc1)c1ccc(NC(=O)C2CCCO2)cc1 (stereo unspecified)	2.1%	-24.6%	2.1%	18.6%	-63.3*
Clc1cccc(CNCCCSc2nnnn2-c2ccccc2)c1	/	/	-4.8%	10.3%	-3.9
O=C(NCCc1nnc2n1CCN(Cc1ccc(F)c(F)c1)CC2)c1ccoc1	/	/	/	-4.7%	/
COc1ccc(S(=O)(=O)Nc2ccc3c(c2)C(=O)N([C@H](C)CO)C[C@H](C)[C@@H](CN(C)C(=O)Nc2ccc4c(c2)OCO4)O3)cc1	20.6%	83.2%	/	6.9%	13.0
